Active and inactive are the calls of the source. The calls were made as follows: active = hit-call score of the fitted dose curve at least 0.9, where 1 is the maximum; inactive = score below 0.9.
Experiment: ATG_Oct_MLP_CIS: Attagene CIS-FACTORIAL HepG2 Assay for human Octamer-Binding Transcription Factor (Oct) (AID 2282993)
Conditions: HepG2 Attagene cis-factorial Oct reporter, mRNA; actives raise or lower the signal
Procedure: ATG_CIS is a cell-based, multiplexed-readout assay that uses HepG2, a human liver cell line, with measurements taken at 24 hours after chemical dosing in a 24-well plate.ATG_Oct_MLP_CIS is one of 52 assay component(s) measured or calculated from the ATG_CIS assay. It is designed to make measurements of mRNA induction, a form of inducible reporter, as detected with fluorescence intensity signals by Reverse transcription polymerase chain reaction (RT-PCR) and Capillary electrophoresis technology.Data from the assay component ATG_Oct_MLP_CIS was analyzed into 1 assay endpoint. This assay endpoint, ATG_Oct_MLP_CIS, was analyzed with bidirectional fitting relative to DMSO as the negative control and baseline of activity. Using a type of inducible reporter, measures of mRNA for gain or loss-of-signal activity can be used to understand the reporter gene at the transcription factor-level as they relate to the gene POU2F1. Furthermore, this assay endpoint can be referred to as a primary readout, because this assay has produced multiple assay endpoints where this one serves a reporter gene function. To generalize the intended target to other relatable targets, this assay endpoint is annotated to the dna binding intended target family, where the subfamily is POU domain protein.
Human liver HepG2 cells are transiently transfected with multiple reporter transcription units (MRTUs) in 6-well plates using FuGene 6 reagent (Roche; 3 ml FuGene/1 mg DNA). The MRTU constructs are regulated by a cis-regulating element (promoter). […] A major difference between the CIS and TRANS system is that in CIS activities of endogenous TFs are measured, whereas the TRANS assay evaluates changes in activities of exogenous, chimeric NR-Gal4 proteins. […] At the end of 24 hour incubation, total RNA was isolated using TriZol reagent (Invitrogen). The isolated RNA is then reverse-transcribed using oligo(dT) primer and Mo-MLV reverse transcriptase (Invitrogen) with DNAse I (Ambion) treatment for 30 min. The one-tenth of the produced cDNA was amplified by PCR using Taq DNA polymerase (Invitrogen) and two reporter sequence-specific primers. The PCR products were fluorescently labeled by primer extension with 6-arboxyfluorescein (6-FAM) 5'-labeled reporter sequence-specific primer (2 min at 95 C, 20 s at 68 C and 10 min at 72 C) and these products were digested with 5U of HpaI (New England Biolabs) for 2h at 37 C. The fragments were purified using Qiaquick PCR columns (Qiagen), analyzed on an ABI 3130xL genetic analyzer (Applied Biosystems) with peak positions identified by using a set of X-rhodamine (ROX)-labeled MapMarker1000 molecular weight standards (BioVentures). The raw capillary electrophoresis data was processed using Attagraph software (Attagene).

outcome, inactive:
C[C@]12CC[C@H]3[C@@H](CCC4=CC(=O)CC[C@@]43C)[C@@H]1CC[C@@H]2C(=O)CO
CCCCCCCCCCC(CO)CCCCCCCC (stereo not given)
CCCCCCCCCCN
C=C(C)[C@@H]1CC[C@@H](C)C[C@@H]1O
CCCCCNCCCCC
CC(c1cc2ccccc2s1)N(O)C(N)=O (stereo not given)
C=C(C)C(=O)O[C@H]1C[C@@H]2CC[C@@]1(C)C2(C)C
S=C(S)NCCNC(=S)S
CCC(C(=O)NC(N)=O)c1ccccc1 (stereo not given)
Clc1nc(C(Cl)(Cl)Cl)c(Cl)c(Cl)c1Cl
CN(CCOc1ccc(CC2SC(=O)NC2=O)cc1)c1ccccn1 (stereo not given)
NC(N)=NC(=O)c1nc(Cl)c(N)nc1N
CCCCC/C=C/C=C/C=O
OCc1cccnc1
CCCCCCCCCCCCCCCC(=O)O
O=C(Oc1ccccc1)c1ccc(O)cc1
NC(=O)Nc1ccc(Cl)cc1
CC1=CC(=O)NS(=O)(=O)O1
O=C(Nc1ccccc1)c1cc([N+](=O)[O-])ccc1Cl
Cc1ccc(C=O)cc1
COC(=O)Cc1cccc2ccccc12
O=c1[nH]nnc2ccccc12
OC[C@H]1O[C@H](O[C@]2(CCl)O[C@H](CCl)[C@@H](O)[C@@H]2O)[C@H](O)[C@@H](O)[C@H]1Cl
CC(C)(C)c1cc(CCC(=O)NN)cc(C(C)(C)C)c1O
CC[Si](OC(C)=O)(OC(C)=O)OC(C)=O
CCCC[n+]1ccccc1
Cc1c(N(C)C)c(=O)n(-c2ccccc2)n1C
CCCCCCCCCC=O
NCCNCCN
COc1ccc(NC(=O)CC(C)=O)cc1
C=C(C)C1CCC(C)CC1O (stereo not given)
O=C(O)c1cn(C2CC2)c2cc(N3CCNCC3)c(F)cc2c1=O
CCN(CC)c1ccc2c(-c3ccccc3C(=O)O)c3ccc(=[N+](CC)CC)cc-3oc2c1
CCCCC[Si](OCC)(OCC)OCC
OCCN1CCNCC1
CC(C)=CCCC(C)=CCCC(C)=CCO
COc1ccc(Cl)cc1C
CCCC1CCC(=O)O1 (stereo not given)

AC50, active:
C=CC(C)(O)CCC=C(C)CCC=C(C)C (stereo not given) 82.7 µM
N#Cc1nc(Cl)c(Cl)c(Cl)c1Cl 2.54 µM
